The text below walks through data of paper PMC5700166.

Substitutions are numbered along the chain they refer to.

Assay in all cases: protein-binding microarray (PBM); PBM: ~300 nM protein, 6 mM HEPES pH 7.8, 80 mM KCl, 0.5 mM EDTA, 0.5 mM EGTA, 6% glycerol, 35 ng/ul poly-dIdC, 1% milk, 1 h, room temperature; Ap Aiptasia and Nv Nematostella (sea anemones) / Co Capsaspora / Aq Amphimedon (sponge) / Dm Drosophila / Hu human; RHD is the Rel homology domain; high values mean tight binding
Holding throughout (details): dsDNA, one strand shown

The target of one assay is T1, GST-Ap-NF-kB RHD (Exaiptasia pallida (Aiptasia), UniProt A0A913YAJ5 2-422).
T1 sequence: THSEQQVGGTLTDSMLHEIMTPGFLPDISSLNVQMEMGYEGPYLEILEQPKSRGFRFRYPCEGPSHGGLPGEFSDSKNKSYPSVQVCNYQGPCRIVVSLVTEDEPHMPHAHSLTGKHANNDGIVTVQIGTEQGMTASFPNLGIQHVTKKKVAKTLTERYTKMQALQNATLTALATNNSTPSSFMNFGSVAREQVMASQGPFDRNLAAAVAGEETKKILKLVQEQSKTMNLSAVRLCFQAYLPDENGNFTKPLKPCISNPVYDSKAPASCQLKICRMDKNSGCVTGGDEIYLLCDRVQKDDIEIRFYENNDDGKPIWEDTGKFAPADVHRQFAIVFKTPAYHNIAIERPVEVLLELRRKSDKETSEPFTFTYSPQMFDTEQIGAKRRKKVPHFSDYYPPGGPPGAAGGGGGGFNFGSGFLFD

Assay [1] has as its target T2, GST-Nv-NF-kB (Cys allele) (Nematostella vectensis, UniProt E5G601 2-411).
T2 sequence: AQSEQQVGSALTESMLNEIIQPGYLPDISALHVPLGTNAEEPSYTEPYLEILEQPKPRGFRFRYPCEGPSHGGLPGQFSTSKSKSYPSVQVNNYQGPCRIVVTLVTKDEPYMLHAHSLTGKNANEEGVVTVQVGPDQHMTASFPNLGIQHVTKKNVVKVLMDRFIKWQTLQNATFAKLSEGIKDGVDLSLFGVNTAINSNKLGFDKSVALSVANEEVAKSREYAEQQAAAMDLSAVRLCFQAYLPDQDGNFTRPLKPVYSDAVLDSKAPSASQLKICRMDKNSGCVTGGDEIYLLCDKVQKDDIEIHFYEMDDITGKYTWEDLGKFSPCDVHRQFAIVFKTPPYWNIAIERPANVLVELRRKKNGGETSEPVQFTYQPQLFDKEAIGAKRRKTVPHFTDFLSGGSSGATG

Assay [2] deals with T3, GST-Nv-NF-kB (Ser allele) (Nematostella vectensis, UniProt A7UNT2 2-411).
T3 sequence: T2 sequence with Q21R, C66S, S207N, E215Q, V217A, E225K, A268E, D399E

For the next assay, the target named is T4, GST-Co-NF-kB (Capsaspora owczarzaki, UniProt F1ARL5 200-546).
T4 sequence: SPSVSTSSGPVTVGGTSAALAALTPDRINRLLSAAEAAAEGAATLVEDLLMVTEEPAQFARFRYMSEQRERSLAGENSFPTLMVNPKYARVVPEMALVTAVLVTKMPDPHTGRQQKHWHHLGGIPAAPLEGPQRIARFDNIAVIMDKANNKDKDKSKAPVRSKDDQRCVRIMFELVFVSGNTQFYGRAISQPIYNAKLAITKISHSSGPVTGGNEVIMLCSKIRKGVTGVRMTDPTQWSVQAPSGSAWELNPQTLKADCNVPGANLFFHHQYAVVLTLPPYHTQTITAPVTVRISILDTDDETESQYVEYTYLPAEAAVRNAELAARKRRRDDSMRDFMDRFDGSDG

The target of a further assay is T5, GST-Dm-Relish (Drosophila melanogaster, UniProt Q94527 99-473).
T5 sequence: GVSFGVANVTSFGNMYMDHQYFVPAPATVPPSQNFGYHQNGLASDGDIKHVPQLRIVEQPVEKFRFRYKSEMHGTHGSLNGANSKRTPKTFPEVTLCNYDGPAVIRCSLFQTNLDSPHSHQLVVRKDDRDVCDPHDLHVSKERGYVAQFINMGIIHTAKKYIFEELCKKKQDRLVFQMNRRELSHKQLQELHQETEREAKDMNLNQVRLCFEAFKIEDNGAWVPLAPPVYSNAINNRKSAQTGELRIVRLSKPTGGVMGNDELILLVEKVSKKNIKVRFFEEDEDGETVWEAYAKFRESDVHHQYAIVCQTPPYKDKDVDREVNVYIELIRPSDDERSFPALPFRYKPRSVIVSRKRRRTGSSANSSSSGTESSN

The next assay deals with T6, GST-Aq-NF-kB (Amphimedon queenslandica, UniProt A9Y5G7 2-389).
T6 sequence: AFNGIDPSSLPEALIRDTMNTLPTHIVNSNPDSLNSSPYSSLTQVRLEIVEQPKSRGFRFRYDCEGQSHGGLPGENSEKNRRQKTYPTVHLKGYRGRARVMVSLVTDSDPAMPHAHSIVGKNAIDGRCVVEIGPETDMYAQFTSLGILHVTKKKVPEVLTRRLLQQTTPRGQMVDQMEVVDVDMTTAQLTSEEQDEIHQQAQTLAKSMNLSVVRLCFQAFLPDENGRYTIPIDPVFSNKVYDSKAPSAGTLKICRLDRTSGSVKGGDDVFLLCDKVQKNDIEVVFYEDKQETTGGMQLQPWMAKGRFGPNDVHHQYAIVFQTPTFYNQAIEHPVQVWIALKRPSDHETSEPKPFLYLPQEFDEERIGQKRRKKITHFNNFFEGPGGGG

For “CCGATTAACATCAGGGGAATGGATGATGTTAATCGGGTCTTGATTCGCTTGACGCTGCTG”, the binding signal was found to be 5.2 z-score with GST-Ap-NF-kB RHD; 5.95 z-score in assay [1]; 7.13 z-score in assay [2]; 3.65 z-score with GST-Co-NF-kB; 1.71 z-score with GST-Dm-Relish; 4.07 z-score with GST-Aq-NF-kB.
Regarding “CCGATTAACATCAGGGGGGGGACTGATGTTAATCGGGTCTTGATTCGCTTGACGCTGCTG”, the binding signal stood at 7.06 z-score in the assay with GST-Ap-NF-kB RHD; 5.11 z-score in assay [1]; 4.69 z-score in assay [2]; 4.78 z-score in the assay with GST-Co-NF-kB; 5.29 z-score in the assay with GST-Aq-NF-kB.
“CCGATTAACATCAAGGGGGGGCATGATGTTAATCGGGTCTTGATTCGCTTGACGCTGCTG”: the binding signal with GST-Ap-NF-kB RHD was 4.34 z-score; in assay [1], 4.38 z-score; in assay [2], 2.83 z-score; with GST-Co-NF-kB, 4.6 z-score; in the assay with GST-Dm-Relish, 3.45 z-score; with GST-Aq-NF-kB, 4.09 z-score.
Turning to “CCGATTAACATCAGGATTTTCCCTGATGTTAATCGGGTCTTGATTCGCTTGACGCTGCTG”, the binding signal with GST-Ap-NF-kB RHD worked out at 5.75 z-score; in assay [1], 8.01 z-score; in assay [2], 7.34 z-score; in the assay with GST-Co-NF-kB it was 3.97 z-score; with GST-Dm-Relish, 4.83 z-score; with GST-Aq-NF-kB, 8.92 z-score.
As to “CCGATTAACATCAGGGGAAAGCATGATGTTAATCGGGTCTTGATTCGCTTGACGCTGCTG”, the binding signal with GST-Ap-NF-kB RHD is 5.49 z-score; in assay [1] it was 6.83 z-score; in assay [2], 8.3 z-score; in the assay with GST-Co-NF-kB it was 6.79 z-score; with GST-Dm-Relish it was 2.4 z-score; with GST-Aq-NF-kB, 4.54 z-score.
Take “CCGATTAACATCAACGTGGGGCGTGATGTTAATCGGGTCTTGATTCGCTTGACGCTGCTG”: the binding signal with GST-Ap-NF-kB RHD was found to be 1.07 z-score; in assay [1] it was 1.14 z-score; in assay [2], 1.09 z-score; with GST-Co-NF-kB, 1.11 z-score; with GST-Aq-NF-kB it was 1.15 z-score.
On to “CCGATTAACATCATTAGGGAAAATGATGTTAATCGGGTCTTGATTCGCTTGACGCTGCTG”, for which the binding signal was 3.51 z-score with GST-Ap-NF-kB RHD; 6.08 z-score in assay [1]; 7.94 z-score in assay [2]; 2.21 z-score with GST-Co-NF-kB; 1.55 z-score with GST-Dm-Relish; 4.53 z-score in the assay with GST-Aq-NF-kB.
Take “CCGATTAACATCAAGGGGGGGTATGATGTTAATCGGGTCTTGATTCGCTTGACGCTGCTG”: the binding signal in the assay with GST-Ap-NF-kB RHD is 4.96 z-score; in assay [1] it was 3.8 z-score; in assay [2], 3.62 z-score; with GST-Co-NF-kB it was 5.09 z-score; in the assay with GST-Dm-Relish it was 4.14 z-score; with GST-Aq-NF-kB, 4.39 z-score.
Turning to “CCGATTAACATCAGCATTTTCCCTGATGTTAATCGGGTCTTGATTCGCTTGACGCTGCTG”, the binding signal with GST-Ap-NF-kB RHD was 3.21 z-score; in assay [1], 4.61 z-score; in assay [2], 6.85 z-score; with GST-Co-NF-kB it was 3.96 z-score; with GST-Aq-NF-kB it was 3.68 z-score.
Regarding “CCGATTAACATCAAACTTTTCCCTGATGTTAATCGGGTCTTGATTCGCTTGACGCTGCTG”, the binding signal with GST-Ap-NF-kB RHD came out at 3.37 z-score; in assay [1] it was 5.66 z-score; in assay [2], 6.83 z-score; with GST-Co-NF-kB it was 4.78 z-score; with GST-Dm-Relish, 1.45 z-score; with GST-Aq-NF-kB, 4.63 z-score.
In the case of “CCGATTAACATCAGGGGAAGCACTGATGTTAATCGGGTCTTGATTCGCTTGACGCTGCTG”, the binding signal with GST-Ap-NF-kB RHD was 5.88 z-score; in assay [1], 6.43 z-score; in assay [2], 6.99 z-score; in the assay with GST-Co-NF-kB, 4.4 z-score; in the assay with GST-Dm-Relish it was 9.95 z-score; with GST-Aq-NF-kB, 6.83 z-score.
